HepG2 tox-1 – qHTS for Inhibitors of TGF-b: Cytotox Counterscreen. HepG2 CAGA-GFP viability, ATP luminescence, 18 h. Potency, µM (doses to about 46.1 µM), for the others: top-dose activity change, negative = cytotoxicity, hits mostly cytotoxic. 410,000 tested, 0.76% active. AID 588856, 2011; note: potency is the fitted concentration of half-maximal effect
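HepG2 CAGA-GFP cells (1000/well, DMEM with 1% FBS) received compound, then TGF-beta at 500 pg/mL final, and were incubated 18 hours at 37 degrees C. Viability was read by CellTiter-Glo luminescence. Media-only wells were set as complete cell-killing and DMSO as no toxicity.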
TDP1 inh – qHTS Assay for Inhibitors of Tyrosyl-DNA Phosphodiesterase (TDP1); recombinant TDP1, AlphaScreen DNA substrate cleavage; 350,000 tested, 0.28% active; AID 485290, 2010; Tyrosyl-DNA phosphodiesterase 1 (Homo sapiens), Q9NUW8; Potency, µM (series often up to 130 µM), for the others: top-dose activity change, negative = inhibition, most hits filed as inhibitors; note: potency is the fitted concentration of half-maximal effect; % is set by controls: 0 for no effect and ±100 for the full control effect; nearly all actives have a fitted effect of over 40% in size
Target sequence (Q9NUW8 whole entry, looked up): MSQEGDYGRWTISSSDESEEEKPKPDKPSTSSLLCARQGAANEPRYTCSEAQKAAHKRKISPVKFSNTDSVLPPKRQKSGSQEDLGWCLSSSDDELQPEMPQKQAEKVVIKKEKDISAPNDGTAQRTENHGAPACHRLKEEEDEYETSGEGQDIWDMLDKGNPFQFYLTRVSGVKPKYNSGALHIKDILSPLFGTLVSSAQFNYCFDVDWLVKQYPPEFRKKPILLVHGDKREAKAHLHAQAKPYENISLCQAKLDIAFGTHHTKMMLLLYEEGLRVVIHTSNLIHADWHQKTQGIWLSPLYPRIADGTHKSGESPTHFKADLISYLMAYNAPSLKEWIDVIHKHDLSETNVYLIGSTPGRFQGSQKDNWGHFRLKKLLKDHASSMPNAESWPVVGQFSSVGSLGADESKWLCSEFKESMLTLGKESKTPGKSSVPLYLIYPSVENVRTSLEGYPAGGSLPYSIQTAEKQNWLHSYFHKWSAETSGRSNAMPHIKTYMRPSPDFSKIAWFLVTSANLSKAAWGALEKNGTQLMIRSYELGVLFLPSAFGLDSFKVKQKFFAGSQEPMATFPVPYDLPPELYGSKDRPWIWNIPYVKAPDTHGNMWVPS
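Signal: AlphaScreen proximity between streptavidin donor and anti-FITC acceptor beads on intact substrate. Reaction: Tdp1 1 nM, substrate 15 nM final, 5 min RT after 15 min compound preincubation.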
TGFb inhibitor – qHTS for Inhibitors of TGF-b | 410,000 tested, 1.2% active | HepG2 CAGA-GFP TGF-b/SMAD3 reporter, GFP fluorescence, 18 h; TGF-beta stimulated, 500 pg/mL final | Potency, µM (series often up to 46.1 µM), inactives show at the top dose activity, negative = inhibition, usual class: inhibitors; note: potency is the fitted concentration of half-maximal effect; % is set by controls: 0 for no effect and ±100 for the full control effect; nearly all actives have a fitted effect of over 65% in size
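Using HEPG2 CAGA-GFP reporter cells at 1000 cells/well, we pinned test compounds, stimulated with recombinant TGF-beta (500 pg/mL final) and measured total well GFP after 18 h.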
IL-1B inflam inh – qHTS for Inhibitors of Inflammasome Signaling: IL-1-beta AlphaLISA Primary Screen | 360,000 tested, 4.7% active | AID 743279, 2014 | THP-1 LPS/ATP IL-1B secretion, AlphaLISA, 16 h; active compounds read low | activity change, % at 57.5 µM; in the data active = activity change below about -50%; inconclusive = mostly about -30% to -49%; note: % is set by controls: 0 for no effect and ±100 for the full control effect
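Secreted IL-1B measured by AlphaLISA bead assay after 16 h compound exposure of THP-1 cells; compounds (final up to 57.5 uM) added 1 h before LPS (250 ng/mL) and ATP (1.25 mM) stimulation; lower signal means less secretion.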
DT40 TDP1 no CPT – qHTS for Inhibitors of human tyrosyl-DNA phosphodiesterase 1 (TDP1): qHTS in cells in absence of CPT | Potency, µM (top dose mostly 46.2 µM), without a hit: top-dose activity change, negative = growth inhibition, actives largely listed as inhibitors | 420,000 tested, 15% active | DT40 Tdp1-/- hTDP1 cells, no CPT, ATP luminescence, 48 h | AID 686978, 2013; note: potency is the fitted concentration of half-maximal effect; % is set by controls: 0 for no effect and ±100 for the full control effect; nearly all actives have a fitted effect of over 55% in size
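Growth of hTDP1-complemented DT40 Tdp1-knockout cells is measured by ATP luminescence after at least 48 hr compound exposure at 37 °C, with DMSO substituting for the 20 nM CPT used in the parallel screen.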
TDP1 cell CPT – qHTS for Inhibitors of human tyrosyl-DNA phosphodiesterase 1 (TDP1): qHTS in cells in presence of CPT. chicken DT40 Tdp1-/-;hTDP1 cells + 20 nM CPT, ATP luminescence, 48 h. Potency, µM (series often up to 46.2 µM), for the others: top-dose activity change, negative = growth inhibition, hits mostly inhibitors. 420,000 tested, 12% active; note: potency is the fitted concentration of half-maximal effect; % is set by controls: 0 for no effect and ±100 for the full control effect; nearly all actives have a fitted effect of over 55% in size
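Chicken DT40 Tdp1-/- cells stably complemented with human TDP1 were seeded at 400 cells/well in medium containing 20 nM camptothecin, exposed to pin-transferred compounds, and grown at 37 °C for at least 48 hr. Viability was read as ATP luminescence.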
TGFb CAGA inh – qHTS for Inhibitors of TGF-b: Confirmation of Cherry Picks | HepG2 CAGA-GFP TGF-b reporter, GFP fluorescence, 18 h; cells stimulated with TGF-beta, 500 pg/mL | 1,600 tested, 63% active | Potency, µM (top dose mostly 46.1 µM), for the others: top-dose activity, negative = inhibition, most hits filed as inhibitors | shares compounds with TGFb inhibitor; note: potency is the fitted concentration of half-maximal effect; % is set by controls: 0 for no effect and ±100 for the full control effect; nearly all actives have a fitted effect of over 65% in size
HepG2 tox-2 – qHTS for Inhibitors of TGF-b: Cytotox Counterscreen for Cherry Picks; shares compounds with TGFb inhibitor; HepG2 CAGA-GFP viability, ATP luminescence, 18 h; cells stimulated with TGF-beta, 500 pg/mL; Potency, µM (series often up to 46.1 µM), for inactives: at the top dose activity, negative = cytotoxicity, hits mostly inhibitors; 1,600 tested, 27% active; note: potency is the fitted concentration of half-maximal effect; % is set by controls: 0 for no effect and ±100 for the full control effect; nearly all actives have a fitted effect of over 70% in size
TGFb CCL64 inh – qHTS for Inhibitors of TGF-b: CCL64 Cells Orthogonal Assay for Cherry Picks | Potency, µM (titrated, usually from 46.1 µM), for the others: at the highest dose activity, negative = inhibition, usual class: inhibitors | AID 720536, 2013 | CCL64 CAGA-GFP reporter, TGF-b stimulated, GFP fluorescence, 18 h | 1,600 tested, 41% active | shares compounds with TGFb inhibitor; note: potency is the fitted concentration of half-maximal effect; nearly all actives have a fitted effect of over 65% in size
COP TGFb inh – qHTS for Inhibitors of TGF-b: Hit Validation in HepG2 Cells using COP promoter; Potency, µM (highest dose often 46.1 µM), inactives show at the top dose activity, negative = inhibition, actives largely listed as inhibitors; AID 720537, 2013; shares compounds with TGFb inhibitor; 1,600 tested, 3% active; HepG2 COP-GFP TGF-b reporter, GFP fluorescence, 18 h; cells stimulated by added recombinant TGF-beta; note: potency is the fitted concentration of half-maximal effect; nearly all actives have a fitted effect of over 70% in size
* marks the source's active call; other numbers are inactive results; i = inactive; u = inconclusive; x = no result shown; [ ] = remark or other dose. Sampled rows, rich in hits. Any-hit rate of the full collection: about 18%. Unless noted, calls come from the whole dose curve; as a rule, active = well fitted curve in the direction sought with a large enough effect; inconclusive = small, poorly fitted or top-dose-only effect, or another doubt; inactive = no such curve, though single readings can be large; an effect the other way counts as inactive or inconclusive.

SMILES	HepG2 tox-1	TDP1 inh	TGFb inhibitor	IL-1B inflam inh	DT40 TDP1 no CPT	TDP1 cell CPT	TGFb CAGA inh	HepG2 tox-2	TGFb CCL64 inh	COP TGFb inh
CC(=O)Nc1ccc(NC2=C(Cl)C(=O)c3ccccc3C2=O)cc1	3.5µM*	-3%	3.5µM*	-98*	u	u	5.2µM*	15µM*	2.9µM*	u
COC(=O)c1cc2c(N)c(C(=O)c3ccccc3)sc2nc1C(OC)OC	-2%	-2%	13%	u	u	u	x	x	x	x
c1ccc2sc(C3CCN(Cc4nnnn4Cc4ccc5c(c4)OCO5)CC3)nc2c1	-29%	4%	14µM*	-4	18µM*	u	u	-21%	27%	-5%
C=CCNC(=O)c1onc(CSc2ccc(F)cc2)c1C(=O)NCCOC	2%	1%	u	-1	-21%	-21%	-7%	2%	12%	-1%
CC(NC1=CC(=O)c2cccnc2C1=O)C(O)c1ccccc1 (centres undefined)	5µM*	x	5µM*	-100*	3.3µM*	1.5µM*	5.8µM*	5.2µM*	u	13µM*
CC(=O)N1CCC[C@@]2(CCN(Cc3ccccc3)C2)C1	x	x	x	x	3%	-3%	x	x	x	x
Cc1ccc(OCCNC(=O)[C@H]2O[C@@H](n3cnc4c(N)ncnc43)[C@H](O)[C@@H]2O)cc1C	-21%	x	u	-6	-28%	-23%	u	-10%	-2%	-20%
Oc1ccc(C[C@H]2CNC(=S)N2CC2CCCN2C[C@H](Cc2ccccc2)N2C[C@H](Cc3ccc(O)cc3)N(CC3CCCCCC3)C2=S)cc1 (some centres undefined)	-82%	x	10µM*	u	u	u	21µM*	u	8.2µM*	82%
O=C(c1ccco1)N1CCCC(c2nc(-c3ccc(S(=O)(=O)NCc4ccccc4)cc3)no2)C1 (centres undefined)	-69%	6%[56.1 µM]	u	u	18µM*	13µM*	15µM*	u	-22%	41%
COc1ccc(CNC(=O)COC(=O)c2cc(S(=O)(=O)N3CCOCC3)ccc2O)cc1OC	0%	1%	-6%	20	-2%	2%	x	x	x	x
